Pf growth 96h = inhibits malaria parasite growth, 96 h | P. falciparum luciferase reporter growth, 96 h | Potency, µM (doses to about 28.7 µM), for inactives: at the top dose activity change, negative = inhibition, actives largely listed as inhibitors | hit rate 6.9% among 320,000 | AID 504834; active means well fitted inhibition curve with a large enough effect; inconclusive means small, poorly fitted or top-dose-only effect, or another doubt; inactive means no such curve, though single readings can be large or run the other way; further: potency means the concentration at half of the fitted maximal effect; on the % scale 0 is the no-effect control and ±100 the full control effect
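Compounds incubated with erythrocytes infected by luciferase-expressing P. falciparum (2% hematocrit, 0.05% parasitemia final) for 96 hours, 37 C in 5% CO2. Growth inhibition scored as decreased luciferase luminescence.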
SARS PLpro yeast = blocks SARS-CoV papain-like protease in a yeast assay. S. cerevisiae expressing SARS-CoV PLpro, growth rescue. Potency, µM (titrated, usually from 32.9 µM), without a hit: at the highest dose activity, positive = growth rescue, usual class: activators. hit rate 0.19% among 330,000; further: potency means the concentration at half of the fitted maximal effect; 0% is about no effect; nearly all actives have a fitted effect of over 55% in size
CHX counter = counter-screen for Shiga toxin inhibitors: cycloheximide protein synthesis inhibition. cell reporter, cycloheximide protein synthesis inhibition counterscreen. max response, %. hit rate 12% among 300,000. AID 2314; in the data active means max response mostly above about 13%, no sharp cut-off; inactive means mostly below about 14%; further: read at 38.3 µM for the half of the compounds with a filed dose; 0% is about no effect
Pf growth 48h = inhibits P. falciparum growth in the first generation, 48 h | P. falciparum luciferase growth in erythrocytes, 48 h | Potency, µM (highest dose often 28.7 µM), without a hit: top-dose activity change, negative = inhibition, actives largely listed as inhibitors | hit rate 5.9% among 310,000; active means well fitted inhibition curve with a large enough effect; inconclusive means small, poorly fitted or top-dose-only effect, or another doubt; inactive means no such curve, though single readings can be large or run the other way; further: potency means the concentration at half of the fitted maximal effect; on the % scale 0 is the no-effect control and ±100 the full control effect
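In quantitative HTS format, infected erythrocytes bearing luciferase-reporter parasites were treated for a single generation at 37 C. Luminescence after adding detection reagent served as the growth measure.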
Shiga inhibitor = inhibitors of Shiga toxin in Vero cells. hit rate 9.2% among 290,000. inhibition, % at 38.7 µM. AID 2315. Vero cells, Shiga toxin protein synthesis inhibition reporter; in the data active means inhibition mostly above about 28%, no sharp cut-off; inactive means mostly below about 43%; further: 0% is about no effect
NS1 function inh = inhibitors of influenza NS1 protein function. Potency, µM (highest dose often 46.1 µM), for the others: top-dose activity, positive = more growth. AID 2326. hit rate 0.4% among 270,000; further: potency means the concentration at half of the fitted maximal effect; actives are rising curves; nearly all actives have a fitted effect of over 50% in size
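Read-out: OD600 growth recovery of NS1-expressing budding yeast. Cells grown overnight at 30C in -URA glucose medium, washed, resuspended and diluted 1:100 in 2% galactose assay medium, pH 6.0. Same strain lacking NS1 served as positive control.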
* = called active by the depositor; ? = inconclusive; / = no result shown; [ ] = remark or other dose. The list is not random: actives were taken first. Their share in the collection is about 21%. Unless noted, the call rests on the fitted dose curve.

SMILES	Pf growth 96h	SARS PLpro yeast	CHX counter	Pf growth 48h	Shiga inhibitor	NS1 function inh
CCOc1cc2[nH]c(=O)n(CCCCC(=O)N3CCCCCC3)c(=O)c2cc1OCC	10%	19%	1	5.2µM*	7	-1%
COc1ccc2c(CN(C)c3ccccc3)cc(=O)oc2c1	?	-19%	22*	-11%	48	-53%
CCOc1ccc(S(=O)(=O)Nc2ccccc2C(=O)NCC2CCCO2)cc1 (centres undefined)	9%	4%	-2	/	-16	-3%
CC(=O)c1cc(C(C)=O)c(C)[n+](C)c1C	24%	1%	1	10µM*	6	1%
CC1CCN(c2ccc(C(=O)NCc3cccs3)cn2)CC1	?	-13%	52*	?	78	-42%
CC(=O)N/C(N)=N/c1nc2cc([N+](=O)[O-])ccc2o1	125%	-1%	27*	101%	81	8%
COC(=O)C1=C(c2ccc(Cl)c(C(F)(F)F)c2)C[C@@H]2CC[C@H]1N2C(=O)NCc1cc(C)oc1C(F)(F)F	?	2%	/	7.4µM*	/	/
O=[N+]([O-])c1cccc(CNCc2ccccc2)c1	-32%	1%	8	0%	18	-2%
Cc1cc(C)nc(-n2nc(C)cc2NC(=O)c2cccc(S(=O)(=O)N3CCCCC3)c2)n1	?	-2%	-3	?	-9	-3%
CCc1ccc(S(=O)(=O)Nc2cc(SCC(=O)O)c(O)c3ccccc23)cc1	?	-6%	9	7.4µM*	30*	-10%
O=C(CCc1nnc(CCCCc2ccccc2)o1)N(CCO)Cc1ccccc1	?	1%	-2	-9%	1	1%
Cn1c(=S)c2[nH]c(SCCN3C(=O)c4ccccc4C3=O)nc2n(C)c1=O	/	/	/	/	/	0%
CCCn1c(SCC(=O)c2ccc3c(c2)OCCO3)n[nH]c1=O	?	0%	30*	27%	62*	/
COc1ccc(CNC(=O)C2CCN(S(=O)(=O)c3ccc(Br)s3)CC2)cc1	-13%	-2%	-3	-24%	-3	24%
CCc1ccc(-c2cn(-c3nc(C)cc(C)n3)c(=N)o2)cc1	10µM*	-8%	23*	?	46	-18%
CC(Cc1ccsc1)NCc1cn[nH]c1-c1ccc(F)cc1F (centres undefined)	?	0%	1	-16%	-1	-6%
O=C(COC(=O)c1ccco1)Nc1ccc2c(c1)OCCO2	-15%	-3%	56*	0%	79*	-12%
COc1ccc(C2CC(c3ccc4ccccc4c3OC(C)=O)=NN2C(=O)/C=C/c2ccccc2)cc1 (centres undefined)	?	13%	1	12µM*	-3	22%
Cc1ccc(/C=N/N2CCN(c3ccccn3)CC2)o1	33%	-1%	35*	53%	75*	1%
CC(C)CCNC(=O)c1onc(CSc2ccc(Cl)cc2)c1C(=O)NCCC(C)C	?	-2%	1	?	10	-9%
COc1ccc(C(=O)NCCS(=O)(=O)N2CCc3ccccc3C2)cc1OC	-25%	-2%	/	18%	/	/
CCOc1c(Cl)cc(CNc2ccc(N3CCCC3)cc2)cc1OC	42%	-1%	11	-27%	26	10%
CC(C)Nc1nc(NC(C)C)nc(N(C#N)C(C)C(=O)N(C)C)n1 (centres undefined)	5.2µM*	0%	7	-8%	34	2%
O=C(Nc1nsc(-c2ccccc2)n1)c1cccs1	-21%	-31%	25*	-45%	37*	-32%
Cc1ccc(-n2ncc3c(=O)n(CC(=O)N4CCCCCC4)cnc32)cc1	/	6%	-3	-4%	9	0%
SMILES	Pf growth 96h	SARS PLpro yeast	CHX counter	Pf growth 48h	Shiga inhibitor	NS1 function inh
Cc1cc(C(=O)CSc2nnc(-c3ccc4c(c3)OCO4)o2)c(C)n1-c1ccc(F)cc1	?	5%	7	1%	25	?
CC(=O)c1c(C)[nH]c(C(=O)Nc2nccs2)c1C	62%	-1%	40*	365%	93*	/
O=C(NCCc1ccccc1)c1ccc(NC(=O)c2cccnc2)cc1	-16%	1%	23*	-11%	37*	5%
CC1(C)CN(c2ccc(N3CC(C)(C)C3=O)cc2)C1=O	100%	-2%	39*	63%	69*	/
Cc1cccc(CNC(=O)C2CCC(=O)N(C3CCCCCC3)C2)c1 (centres undefined)	?	-1%	-1	-10%	15	0%
COc1ccc(C(=O)/C(=C/N(C)C)S(=O)(=O)c2ccccc2)cc1	138%	0%	27*	84%	61*	5%
CSc1nsc(SCC(=O)Nc2ccccc2C(N)=O)n1	-2%	1%	11*	-17%	38*	0%
CCOC(=O)C1=C(C)NC(=O)NC1/C=C/c1ccccc1OC (centres undefined)	-21%	1%	-3	2%	-12	-1%
CCN(CC)S(=O)(=O)c1cc(C(=O)NC2CCCCC2)ccc1C	-23%	8%	42*	34%	104*	-14%
Cc1occc1C(=O)NNC(=O)c1ccccc1F	-2%	-4%	23*	104%	40	/
O=C(COc1cccnc1[N+](=O)[O-])c1ccc(Cl)s1	-5%	-2%	18*	-31%	29	1%
O=[N+]([O-])c1ccc(Nc2ccc(Cl)cc2)nc1	-6%	0%	-5	-17%	4	0%
Cc1cc(C(=O)CSc2nnc(-c3ccco3)o2)c(C)n1-c1ccc2c(c1)OCCO2	12µM*	3%	4	/	7	1%
CCn1c(=NC(=O)COc2ccccc2)sc2cccc(F)c21	-8%	-1%	1	-12%	41	-9%
CCc1ccc(S(=O)(=O)Nc2ccc(O)c3ccccc23)cc1	8%	-3%	-3	9.3µM*	-3	2%
CC(=O)N1CCN(Cc2nc(-c3cccc(Cl)c3)no2)CC1	12%	1%	18*	25%	43*	-1%
COC(=O)c1c(NC(=O)Cn2cnc([N+](=O)[O-])n2)sc2c1CCC(C)C2 (centres undefined)	?	-28%	1	?	-14	5%
CCc1ccc(-c2ccc(C(=O)C(F)(F)F)[nH]2)cc1	36%	-3%	64*	336%	126*	-20%
CCOc1ccc(NC(=O)CSc2nc3ccccc3nc2N2CCCC2)cc1	12µM*	-1%	-3	-17%	-6	4%
NCCNC(=O)Cn1c(=O)c2c3c(sc2n(Cc2ccccc2)c1=O)CCCC3	?	0%	-2	?	-8	7%
COC(=O)CSc1nc2c(c(-c3ccc(O)cc3)c1C#N)CCCC2	-23%	-2%	-3	4%	-3	1%
Cc1cccc(NC(=O)C(C)SCc2nc3sc4c(c3c(=O)[nH]2)CCCC4)n1 (centres undefined)	20%	3%	/	?	/	/
O=C1Nc2ccccc2/C1=C/c1cnc[nH]1	?	-13%	1	?	-6	-73%

Source: PubChem BioAssay
